# Screening data: PubChem, National Center for Advancing Translational Sciences (NCATS)
# CHX counter – counter-screen hit for Shiga toxin inhibitors, cycloheximide. cell reporter, cycloheximide protein synthesis inhibition counterscreen. max response, %. 300,000 compounds, 12% hits. AID 2314; in the data active means max response mostly above about 13%, no sharp cut-off; inactive means mostly below about 14%; further: read at 38.3 µM for the half of the compounds with a filed dose; 0% is about no effect
# Pf growth 96h – P. falciparum growth inhibition at 96 hour, primary screen for plastid delayed-death inhibitors; P. falciparum luciferase reporter growth, 96 h; Potency, µM (series often up to 28.7 µM), for the others: at the highest dose activity change, negative = inhibition, usual class: inhibitors; 320,000 compounds, 6.9% hits; AID 504834; further: potency means the concentration at half of the fitted maximal effect; on the % scale 0 is the no-effect control and ±100 the full control effect
#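 Delayed-death screen, second-generation endpoint: infected erythrocytes, 2% hematocrit, 0.05% parasitemia final; 96 hours at 37 C, 5% CO2; luciferase detection reagent; luminescence decrease equals reduced growth.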
# Sm TGR block – inhibitors of Schistosoma mansoni thioredoxin glutathione reductase. Q962Y6. purified TGR, DTNB reduction, TNB absorbance 405 nm. Potency, µM (highest dose often 114 µM), without a hit: top-dose activity change, negative = inhibition, most hits filed as inhibitors. 360,000 compounds, 3% hits. AID 485364; further: potency means the concentration at half of the fitted maximal effect; on the % scale 0 is the no-effect control and ±100 the full control effect; nearly all actives have a fitted effect of over 60% in size
#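 First, TGR (20 nM dispensed) and NADPH were mixed with compound. Second, a 15 min room-temperature incubation followed. Third, further NADPH and then DTNB were added to start the reaction. Finally, TNB absorbance was monitored kinetically.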
# Shiga toxin inh – inhibitors of Shiga toxin in Vero cells; Vero cells, Shiga toxin protein synthesis inhibition reporter; inhibition, % at 38.7 µM; 290,000 compounds, 9.2% hits; AID 2315; in the data active means inhibition mostly above about 28%, no sharp cut-off; inactive means mostly below about 43%; further: 0% is about no effect
# Pf growth 48h – inhibits P. falciparum growth in the first generation, 48 h; P. falciparum luciferase growth in erythrocytes, 48 h; Potency, µM (doses to about 28.7 µM), for inactives: at the top dose activity change, negative = inhibition, hits mostly inhibitors; 310,000 compounds, 5.9% hits; AID 504832; further: potency means the concentration at half of the fitted maximal effect; on the % scale 0 is the no-effect control and ±100 the full control effect
#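 Growth was read as firefly luciferase luminescence after a 48 h, 37 C, 5% CO2 exposure of compounds to reporter-bearing P. falciparum cultures (0.1% parasitemia, 2% hematocrit final) in Albumax-supplemented RPMI 1640.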
# NS1 inh – inhibitors of influenza NS1 protein function; 270,000 compounds, 0.4% hits; Potency, µM (series often up to 46.1 µM), without a hit: at the highest dose activity, positive = more growth; calls by dose curve; further: potency means the concentration at half of the fitted maximal effect; actives are rising curves; nearly all actives have a fitted effect of over 50% in size
#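 Growth recovery, yeast-based: influenza A NS1 expressed in S. cerevisiae causes slow growth, and suppressors are detected by OD600. The parent strain without NS1 is used as positive control.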
# Active calls of the source: *; ? = inconclusive; . = no result shown; + = active, no number; [ ] = dose if it differs, or a comment. Shown are actives, neighbours in structure and some others; about 21% of the full set was active somewhere. Unless noted, the call rests on the fitted dose curve; in most records, active means well fitted curve in the direction sought with a large enough effect; inconclusive means small, poorly fitted or top-dose-only effect, or another doubt; inactive means no such curve, though single readings can be large; an effect the other way counts as inactive or inconclusive.
SMILES,CHX counter,Pf growth 96h,Sm TGR block,Shiga toxin inh,Pf growth 48h,NS1 inh
Cc1cccc(N2C(=O)CSC23C(=O)N(CC(=O)Nc2cccc(Cl)c2)c2ccccc23)c1 (stereo unspecified),.,.,-11%,.,.,.
C#CCOc1ccccc1/C=N/NC(=O)c1ccccc1OCc1ccccc1,11,10µM*,-19%,-19,?,13%
O=C1CSc2ccc(S(=O)(=O)N3CCN(c4ccccc4)CC3)cc2N1,5,14%,5%,24,-26%,8%
O=C(Nc1cccc(-c2nc3ccccc3o2)c1)c1cccc2c(Cl)cccc12,.,.,4%,.,.,.
COc1ccc(NC(=O)Nc2nnc(N(CC(C)C)CC(C)C)s2)c(OC)c1,.,.,1%,.,.,.
COc1ccccc1N(CC(=O)NCc1ccco1)S(=O)(=O)c1ccc(C)cc1,-2,69%,40µM*,6,-26%,-1%
Nc1c(N(Cc2ccco2)C(=O)c2ccc(Br)cc2)c(=O)[nH]c(=O)n1Cc1ccccc1,.,2%,35µM*,.,?,.
OC(CNC1CCCC1)COCCOc1ccc(Br)cc1 (stereo unspecified),-2,?,7%,2,-79%,-1%
O=C(Nc1ccc2c(c1)OCCO2)c1cc(F)c(F)cc1Cl,37*,3%,-1%,72*,59%,15%
CC1=NN(C(=O)c2ccc(Cn3ccc([N+](=O)[O-])n3)cc2)C(O)(C(F)(F)F)C1 (stereo unspecified),1,-1%,17%,14,-6%,-7%
CC(=O)c1ccc(NC(=O)CCn2cccn2)cc1,.,.,6%,.,.,.
O=C(NNC(=O)C1CC1)Nc1ccc(Cl)cc1,1,-26%,-1%,11,5%,-6%
CC(=O)c1cccc(NC(=O)c2c(C)nn(-c3ccccc3)c2Cl)c1,9,?,.,16,-10%,-10%
Cc1ccc(NC(=O)CCc2nc3ccccc3c(=O)[nH]2)cc1S(=O)(=O)N1CCOCC1,.,4.1µM*,6%,.,?,.
CCOC(=O)c1c(C)[nH]c(C(=O)OCc2ccccc2F)c1C,50*,161%,2%,115*,56%,6%
Cc1ccc(-c2c[n+](CC(=O)Nc3cc(=O)n(C)c(=O)n3C)c3n2CCC3)cc1,1,1.2µM*,-1%,-30,4.1µM*,22%
CC(C)CNS(=O)(=O)c1ccc(S(=O)(=O)N2CCN(C3CCCC3)CC2)cc1,-7,45%,-1%,3,?,9%
COc1cccc(N(C(=O)c2ccco2)C(C(=O)NC2CCCC2)c2ccc(N3CCOCC3)cc2)c1 (stereo unspecified),-1,18%,-15%,-7,?,3%
COc1ccc(NC(=O)c2c(NCc3cccs3)sc3c2CCCC3)c(OC)c1,.,.,-5%,.,.,.
COc1ccccc1NC(=O)/C=C/c1cc([N+](=O)[O-])ccc1OC(F)F,-5,45%,11%,-2,14%,?
Fc1ccc2c(c1)[C@H]1OCC[C@H]1[C@@H](c1ccco1)N2,5,-22%,-25%,8,22%,-8%
C#CCOCCOCCOCCNc1nc(N2CCN(C(=O)[C@H](C)n3cc(CCCN=C(N)N)nn3)CC2)nc(N2CCN(C(=O)[C@H](CCCCN)n3cc(CCCC)nn3)CC2)n1,-3,12µM*,-35%,-23,?,-13%
COc1cc(NC(=S)N2CCN(CCO)CC2)cc(OC)c1,-1,?,-2%,-7,11%,5%
CC(=O)OC(C)(C)/C=C/C(=O)[C@](C)(O)[C@H]1[C@H](O)C[C@@]2(C)[C@@H]3CC=C4[C@H](C[C@H](O)C(=O)C4(C)C)[C@]3(C)C(=O)C[C@]12C,-3,3.3µM*,-3%,-14,3.7µM*,-36%
COC(=O)c1ccccc1NC(=O)Cc1nc(-c2ccccc2)sc1-c1ccc(C)cc1,33*,?,-8%,35*,?,6%
SMILES,CHX counter,Pf growth 96h,Sm TGR block,Shiga toxin inh,Pf growth 48h,NS1 inh
N#CC1=C(SCc2ccccc2)NC(=O)CC1c1ccco1 (stereo unspecified),-2,?,35µM*,0,20%,-48%
c1ccc(CSc2ncccn2)cc1,19*,4%,-11%,6,10%,3%
C[C@@H]1CCCC(CC(=O)O)(CC(=O)O)C1,.,.,.,.,.,1%
O=C(O)c1cccc(-c2ccc(/C=N/NC(=O)C3COc4ccccc4O3)o2)c1 (stereo unspecified),56*,-5%,-9%,+,0%,-5%
COCCCNC(=S)NC(=O)c1ccc(C)cc1,78*,3%,-26%,123*,197%,12%
CCOC(=O)C1(N(CC)CC)Sc2cc(C)ccc2NC1=O (stereo unspecified),-4,5.9µM*,13%,-3,?,-25%
Cc1sc2ncnc(NCC(O)c3ccc([N+](=O)[O-])cc3)c2c1C (stereo unspecified),-2,?,-1%,-8,9.3µM*,-17%
OCCC1CN(Cc2ccccc2-c2ccco2)CCN1C1CCCC1 (stereo unspecified),1,?,0%,-7,9.3µM*,10%
COC(=O)c1cccc(NC(=O)C2COc3ccccc3O2)c1C (stereo unspecified),20,28%,-27%,54,25%,-3%
CC(C)[C@H]1CN(C)CCN1Cc1cn(C)nc1-c1cccc(Cl)c1,-4,?,6%,1,0%,3%
COC(=O)c1[nH]c2ccc(F)cc2c1NC(=O)CCN1CCN(Cc2ccc3c(c2)OCO3)CC1,-5,-1%,-26%,-4,12µM*,7%
COc1ccc(N/C=C/C(=O)c2ccc(Oc3ncccn3)cc2)cc1,10,6%,-22%,11,15%,2%
O=C(/C=C/c1ccco1)N1CCN(S(=O)(=O)c2cccs2)CC1,-2,?,3.5µM*,15,?,6%
COc1ccc(CNC(=O)CN2C(=O)NC(C)(c3cccc(Br)c3)C2=O)cc1 (stereo unspecified),0,?,-8%,-7,-25%,-2%
COc1ccc(C(=O)c2cnc3ccc(C)cc3c2S(=O)(=O)c2ccccc2)cc1,.,.,-3%,.,.,.
CCCn1c2ccccc2c2cnn(CC(=O)NCCc3ccc(S(N)(=O)=O)cc3)c(=O)c21,.,.,10%,.,.,.
CC(=O)c1ccc(NC(=O)COC(=O)c2ccccc2Sc2ccccc2C#N)cc1,15*,48%,-18%,2,32%,-6%
CCCS(=O)(=O)c1c(S(=O)(=O)CCC)c2cnccn2c1C(=O)c1ccc(Cl)cc1,0,?,6%,7,.,1%
Cc1cccc(C(=O)Nc2cc3c(cc2N2CCCCC2)n(C)c(=O)n3C)c1,.,.,-11%,.,.,.
CCOc1ccc(/C=C2\SC(=O)N(CCNC(=O)C3COc4ccccc4O3)C2=O)cc1OC (stereo unspecified),19*,-99%,35µM*,17,?,8%
CCOC(=O)CS(=O)(=O)c1ccccc1,-3,2%,?,-3,2.9µM*,-2%
CCOc1ccccc1-c1nc(-c2ccc(C)nc2OC)no1,44*,15%,8%,92*,141%,-46%
